From article PMC4336329 (PLoS ONE, 2015)
Hit rate of the full screen: of about 310,000 compounds, about 2,200 (0.71%) showed an effect of 50% or more. Effects have a minus sign here. What follows is part of a selection rich in strong results, with near analogues and random picks from the rest.

The compounds below were run against human ether-à-go-go-related gene (hERG) potassium channel (human, UniProt Q12809) (assay: primary screen, population patch clamp on CHO cells stably expressing hERG; higher = less effect of the substance).
Chain of human ether-à-go-go-related gene (hERG) potassium channel (Q12809 whole entry, looked up): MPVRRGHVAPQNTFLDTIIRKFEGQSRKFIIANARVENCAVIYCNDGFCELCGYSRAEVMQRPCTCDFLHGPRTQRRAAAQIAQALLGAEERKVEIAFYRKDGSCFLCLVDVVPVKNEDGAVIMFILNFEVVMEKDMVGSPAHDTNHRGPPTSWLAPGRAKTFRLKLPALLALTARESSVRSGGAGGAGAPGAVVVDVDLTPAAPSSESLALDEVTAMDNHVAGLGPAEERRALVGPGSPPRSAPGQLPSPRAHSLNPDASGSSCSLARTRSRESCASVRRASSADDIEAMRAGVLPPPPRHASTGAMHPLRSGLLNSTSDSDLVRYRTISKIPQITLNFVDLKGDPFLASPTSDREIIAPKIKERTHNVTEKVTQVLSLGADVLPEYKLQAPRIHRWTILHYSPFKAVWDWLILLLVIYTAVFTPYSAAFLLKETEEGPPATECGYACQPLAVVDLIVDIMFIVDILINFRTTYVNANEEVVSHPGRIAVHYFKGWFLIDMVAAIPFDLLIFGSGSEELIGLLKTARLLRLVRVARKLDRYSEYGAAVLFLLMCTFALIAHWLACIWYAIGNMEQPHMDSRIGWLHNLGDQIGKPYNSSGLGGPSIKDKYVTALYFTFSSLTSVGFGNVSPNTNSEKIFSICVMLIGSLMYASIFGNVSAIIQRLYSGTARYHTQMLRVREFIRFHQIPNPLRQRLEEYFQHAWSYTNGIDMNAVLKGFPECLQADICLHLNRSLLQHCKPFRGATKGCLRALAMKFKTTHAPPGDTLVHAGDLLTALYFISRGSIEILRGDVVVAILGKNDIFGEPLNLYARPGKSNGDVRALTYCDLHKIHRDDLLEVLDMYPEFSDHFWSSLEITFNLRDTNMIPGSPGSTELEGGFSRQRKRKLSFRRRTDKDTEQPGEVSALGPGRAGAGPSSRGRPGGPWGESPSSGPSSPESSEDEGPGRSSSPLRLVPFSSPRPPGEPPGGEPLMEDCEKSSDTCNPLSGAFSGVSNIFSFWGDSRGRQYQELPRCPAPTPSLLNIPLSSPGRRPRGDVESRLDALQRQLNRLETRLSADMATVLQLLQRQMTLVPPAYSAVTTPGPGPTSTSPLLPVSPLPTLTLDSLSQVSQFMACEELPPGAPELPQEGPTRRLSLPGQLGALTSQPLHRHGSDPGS

Structure (SMILES) | hERG current change (%, negative = inhibition) at 1uM
COc1ccccc1C(=O)Nc1ccnn1C1CCN(Cc2csc(C(C)=O)c2)CC1 | -50.9%
Cc1cc(C(=O)CN2CCN(CC(=O)Nc3ccc(F)cc3)CC2)c(C)n1C1CC1 | -72.3%
COc1cccc(Nc2nc(Nc3ccc(Cl)c(C(=O)O)c3)nc(C)c2[N+](=O)[O-])c1 | 9.52%
Cc1ccc2oc(C(=O)N3CCN(C)C[C@@H]3C(C)C)c(C)c2c1 | 9.07%
Cc1[nH]n(-c2ccc([N+](=O)[O-])cc2)c(=O)c1C=NCCN1CCN(C(=O)c2ccccc2)CC1 | -77%
COc1cc(/C=N/NC(=O)C2CCN(CC(O)COCc3ccccc3)CC2)cc(OC)c1OC (centres unmarked) | -34.2%
Cc1ccc2[nH]cc(C(=O)CCl)c2c1 | 15.2%
CCc1ccc(C(=O)NNc2cc(Cl)ccc2Cl)cc1 | 12.5%
CCOc1ccc2nc(N3CCCC(C(=O)NCCCN4CCCCC4)C3)sc2c1 (centres unmarked) | -11.7%
Cc1ccc(N(CC(=O)NCc2cccnc2)S(C)(=O)=O)cc1C | 12.4%
CCOCCCn1c(=NC(=O)c2cccnc2)c(C(=O)OCC)cc2c(=O)n3ccccc3nc21 | -67.8%
O=C(O)CCC(=O)Nc1sc2c(c1C(=O)NCc1ccccc1)CCCC2 | 0.699%
COc1cc(C)nc(N(C)S(=O)(=O)c2ccccc2Cl)n1 | 7.72%
CCN(CC(=O)NCc1cccs1)C(=O)c1ccc(-c2cccc(C(F)(F)F)c2)o1 | -57.4%
Cc1ccc(S(=O)(=O)N2CCN=C2SCc2ccc(Cl)c(Cl)c2)cc1 | 10.2%
Cc1ccc(Nc2nc(N)nc(CN3CCN(c4ccccc4)CC3)n2)cc1Cl | -10.8%
CCC(=O)c1ccccc1OCCN1CCN(Cc2ccccc2)CC1.O=C(O)C(=O)O | -21.9%
COC(=O)c1oc2ccc(OC)cc2c1N | 14.9%
c1csc(CNc2nc3ccccc3n2CCN2CCOCC2)c1 | -9.4%
COc1ccc(-c2[nH]ncc2CN2CCC(C(=O)c3ccc(F)cc3)CC2)cc1 | -70.5%
COc1ccc(CC[NH+](C)CCCN2CC(c3ccccc3)CC2=O)cc1OC.O=C([O-])C(=O)[O-] (centres unmarked) | -61.9%

Structure (SMILES) | hERG current change (%, negative = inhibition) at 1uM
O=C(COc1ccc(S(=O)(=O)N2CCOCC2)cc1)Nc1cccc([N+](=O)[O-])c1 | 9.62%
O=[N+]([O-])c1ccc(C(O)CN2CCN(Cc3ccccc3)CC2)cc1 (centres unmarked) | -73%
COc1ccc(NC(=O)CN2CCN(S(=O)(=O)c3ccc(F)cc3)CC2)cc1Cl | 7.03%
Cc1oc(-c2cccc(Cl)c2)nc1CN1CCC(C(=O)NCC2CCCO2)CC1 (centres unmarked) | -31.8%
Cl.Clc1ccc(CN2C3=NCCCN3c3ccccc32)c(Cl)c1 | -28.2%
COc1ccc(NC(=O)CN2CCN(c3ccc(F)cc3)CC2)cc1Cl | 13.2%
CC(C)Oc1ccc(Nc2ncnc3ccccc23)cc1.Cl | 3.47%
CCC(C)NC(=S)Nc1ccccc1OC (centres unmarked) | 1.64%
Cl.O.O=C(c1ccc(F)cc1)C1CCN(CCn2c(=S)[nH]c3ccccc3c2=O)CC1 | -77.7%
O=C(OCC(=O)N1CCOCC1)c1ccccc1O | 13.6%
COc1cccc(OC)c1NC(=O)C1CCCN1C(=O)NCc1ccccc1 (centres unmarked) | 3.69%
O=C(Nc1ccnn1C1CCN(Cc2ccc(CO)o2)CC1)c1ccccc1 | -0.976%
OC1CCCN(CC(O)COC(c2ccccc2)c2ccccc2)C1 (centres unmarked) | 1.02%
O=C(NCC1CCCCC1)c1ccc([N+](=O)[O-])cc1 | 8.06%
O=C(Cn1ccc(NC(=O)OCc2ccccc2)nc1=O)NCCCN1CCCC1=O | 7.66%
Cn1cnnc1SCc1ccccc1Br | 12.6%
CCOc1ccc2nc(NC(=O)c3cc([N+](=O)[O-])ccc3N3CCOCC3)sc2c1 | 8.4%
CCOC(=O)c1ccc2c(c1)n(Cc1ccccc1)c(C)[n+]2CC.[O-][Cl+3]([O-])([O-])[O-] | 1.03%
CNC(=O)CN(c1cc(C)ccc1C)S(C)(=O)=O | 2.83%
CCCOc1ccccc1N/C(N)=N/c1nc(C)cc(C)n1 | -59.4%
COc1cccc(C(=O)Nc2cccc(-c3nnc(-c4ccco4)o3)c2)c1 | -1.01%

Structure (SMILES) | hERG current change (%, negative = inhibition) at 1uM
COc1ccc(C2c3ccc4ccccc4c3Oc3ncn(CCCN(C)C)c(=N)c32)cc1 (centres unmarked) | -29%
CN(CC1CCN(CCc2cccc(C(F)(F)F)c2)CC1)C(=O)c1ccc(F)cc1F | -35.9%
NC(=O)C1CCCc2c1n(Cc1ccccc1)c1ccccc21 (centres unmarked) | 9.63%
O=C(Nc1ccc(F)cc1F)N1CCN(C/C=C/c2ccccc2)CC1 | -15.3%
COc1cccc(CC2(CO)CCCN(Cc3ccccc3Cl)C2)c1 (centres unmarked) | -12.5%
NC(=O)Cn1cnc2nc3n(c2c1=O)CCC3 | -2.24%
CS(=O)(=O)N(CC(=O)N1CCCCCC1)c1cccc([N+](=O)[O-])c1 | 2.29%
C=CCNC(=O)c1c(Cl)cccc1Cl | 6.34%
COC(=O)c1ccc(CS(=O)(=O)c2ccccc2C)o1 | 2.66%
COc1ccc(/C=N/NC(=O)C2c3ccccc3Oc3ccccc32)c(OC)c1 | 11.6%
Cc1csc(N(C)C(=O)CSc2nnc(COc3ccccc3C)o2)n1 | 6.62%
COc1ccc(C[C@@H]2CN3C(=NC[C@@H]3C)N2C[C@H](C)NC(=O)c2ccc(C)c(Br)c2)cc1 | -56.4%
CSCCC(=O)N1CCC(n2nccc2NC(=O)CCc2ccccc2)CC1 | 5.02%
O=C(Nc1ccnn1C1CCN(C/C=C/c2ccc(F)cc2)CC1)C1CCCC1 | -79.3%
CC(C)(C)NC(=O)Cn1c(SCC(=O)Nc2nccs2)nc2ccccc21 | 10.4%
CCOc1ccc(N(CC(=O)NCc2ccccc2)S(=O)(=O)c2ccc(C)cc2)cc1 | 6.54%
OCC1(CCc2ccccc2)CCN(Cc2cccn2-c2cccnc2)CC1 | -23.3%
CCn1c(C)[n+](CCOCC[n+]2c(C)n(CC)c3cc(Cl)c(Cl)cc32)c2cc(Cl)c(Cl)cc21.[I-] | 8.45%
Cc1cccc(NC(=O)C2CCN(S(=O)(=O)c3cccs3)CC2)n1 | 2.08%
O=C(CSc1ccc2nnc(-c3ccccn3)n2n1)Nc1ccc2c(c1)OCCO2 | -2.96%
CC[N+](C)(C)CCN(Cc1ccc(Cl)cc1)c1ccccn1.[Br-] | -33.2%

Structure (SMILES) | hERG current change (%, negative = inhibition) at 1uM
Cc1sc2ncnc(N3CCOCC3)c2c1C | -5.93%
CCC(C)n1c(=N)c(C#N)cc2c(=O)n3cccc(C)c3nc21 (centres unmarked) | -16.6%
CO/N=C/c1ccc(N2CCN(C(=O)c3ccc(F)cc3)CC2)c([N+](=O)[O-])c1 | -78.1%
CC(OC(=O)CCCC(=O)Nc1ccc(F)cc1)C(=O)c1ccccc1 (centres unmarked) | 12.7%
NC1=NC[C@@H](Cc2ccc(O)cc2)N1CCC12CC3CC(CC(C3)C1)C2 | 10.4%
CC1(C)C(=O)N(CCN2CCC(C(=O)c3ccc(F)cc3)CC2)c2ccccc21.Cl | -60.8%
NNc1nnc2c3cc(F)ccc3n(Cc3ccccc3)c2n1 | 2.58%
Cc1cc(Cl)c2oc(C(=O)N3CCN(C(=O)c4ccco4)CC3)c(C)c2c1 | 7.14%
O=C(NC(=S)Nn1cnc2c(cnn2-c2ccccc2)c1=O)c1ccc(Cl)cc1 | 11.4%
CC(C)CCNC(=O)c1cc(-c2cccs2)nc2ccccc12 | 2.51%
CCOC(=O)C1CCN(CC(=O)c2ccc(O)c(C)c2O)CC1 | 12.3%
CCOc1ccc(S(=O)(=O)N(CC(=O)NCc2cccnc2)c2ccc(C)cc2)cc1 | -52.4%
COc1ccc(OCC(=O)Nc2ccc3c(c2)nc(CCN2CCC(C)CC2)n3C)cc1 | -46.3%
O=C(OCn1nnc2ccccc2c1=O)c1cccc(S(=O)(=O)N2CCOCC2)c1 | 12.9%
CCOC(=O)C1CCCN(CCC(=O)Nc2c(C(=O)OC)[nH]c3cc(OC)ccc23)C1 (centres unmarked) | -38%
COc1cc2[nH]c3ccccc3c2cc1C | 10.5%
CCOC(=O)C1(CCOc2ccccc2)CCN(Cc2cccn2-c2cccnc2)CC1 | 9.53%
Cc1cc2nc(C3CCN(Cc4nnnn4Cc4cccs4)CC3)[nH]c2cc1C | -72.4%
Cc1cc(NC(=O)c2ccccc2)n(-c2ccccc2)n1 | 12.1%
Nc1nc(CN2CCN(c3ccccn3)CC2)nc(Nc2ccc(Cl)cc2)n1 | -56.2%
